Results from PubChem BioAssay (NCI).
This is part of a sample that, as a whole, favours compounds with a hit. Of some 83,000 tested, about 20% had one in any assay.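 48-hour exposure, single concentration, 96-well plates; percent growth endpoint where 0 means no net growth. Active: below 10.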 The source made the active and inactive calls.

The compounds below were run on HL-60(TB) leukemia (assay: NCI-60 one-dose screen, 48 h (100 = growth as untreated, 0 = no growth, -100 = all killed)). Settings: 10 µM unless noted.
With `Cc1cc(N2CCCCC2)nc(NCc2cc(Nc3ccnc4cc(Cl)ccc34)ccc2F)n1` the growth was -65.7% (active). `CCn1c(-c2nonc2Nc2ccc(OC)cc2)nc2ccccc21` was tested, and the growth was 128% (inactive). `Cc1cc(Cl)c2ccc(N(C)C)cc2n1` was tested, and the growth was 93.6% (inactive). With `O=C1C=CC(=O)N1CCCCCCCCCCN1C(=O)C=CC1=O` the growth was 12.2% (inactive). With `Cc1cc(Nc2cc(N3CCN(C)CC3)nc(Sc3ccc(NC(=O)C4CC4)cc3)n2)n[nH]1` the growth was 11.2% (inactive). For `COc1ccc(C(=O)C(Br)C(Br)C(=O)O)cc1` (stereo not given), the growth was 103% (inactive). `COc1ccc(NC(=O)Nc2ccc(-c3cccnc3)cc2N2CCC(CO)CC2)cc1` was tested, and the growth was 88.6% (inactive). In the case of `CCCC(=O)Oc1ccc(/C(=C(/CC)Cc2ccccc2)c2ccc(OCCN3CCCC3)cc2)cc1`, the growth is reported as 89.2% (inactive). For `O=C1CCC23OC(C(O)c4ccccc4N12)C1C(Br)=NOC13` (stereo not given), the growth was 96% (inactive). `C#C[C@@]1(O)[C@@H](CO)O[C@@H](n2cnc3c(-c4ccccc4)ncnc32)[C@@H]1O` was tested, and the growth was 102% (inactive). In the case of `CCCCCCCCCCCCCCCC[N+]1(C)CCN(SN2CC[N+](C)(CCCCCCCCCCCCCCCC)CC2)CC1`, the growth is reported as 0.773% (active). For `O=C(/C=C/C12c3ccccc3C(c3ccccc31)C1C(=O)NC(=O)C12)c1ccccc1` (stereo not given), the growth was 9.79% (active). With `CCC12CCC3c4ccc(O)cc4CCC3C1CC(O)C2O` (stereo not given) the growth was 63.1% (inactive). With `Cc1ccc(C2CCCCC2)cc1Br` the growth was 97% (inactive). With `Cc1[nH]c2ccc(F)cc2c1CCNC(=O)C1CCN(C(=O)c2ccc(-c3ccccc3)cc2)CC1` the growth was 55.3% (inactive). For `COc1ccc(-c2nc(N/N=C/c3ccco3)nc(N3CCOCC3)c2C#N)cc1`, the growth was 94.8% (inactive). For `COc1ccc(/C=C(/C2=NCCN2)n2ccc3ccccc32)cc1`, the growth was 92% (inactive). With `CC1C2CCC(C2)C1COCCOCCO` (stereo not given) the growth was 108% (inactive). `Nc1n[nH]c2ccc([C@@H]3Nc4cc5[nH]ncc5cc4[C@H]4C5CCC(C5)[C@@H]34)cc12` (stereo not given in full) was tested, and the growth was -8.95% (active). In the case of `CCN(CC)S(=O)(=O)c1ccc2[nH]c(=O)cc(C(=O)Nc3ccc(OC)cc3OC)c2c1`, the growth is reported as 101% (inactive). With `Cc1cc(CC(C)CC(C)(C)C)n(O)c(=O)c1` (stereo not given) (tested in a mixture with another compound) the growth was -27.7% (active). In the case of `O=[N+]([O-])c1ccc(CO)cc1`, the growth is reported as 96.7% (inactive). `COc1ccc(/C=C2\N=C(c3cccnc3)N(c3ccccc3)NC2=O)cc1` was tested, and the growth was 95% (inactive). `c1csc(-c2cn3nc(-c4c[nH]c5ccccc45)sc3n2)c1` was tested, and the growth was 7.07% (active). For `COc1ccc(-c2nc3c(c(-c4ccc(Cl)cc4)nn3-c3ccccc3)c(-c3ccccc3)c2C#N)cc1`, the growth was 114% (inactive). `CCNCCNc1cc(C2CCCCC2)c(C#N)c2nc3ccccc3n12` was tested, and the growth was -62.4% (active). For `O=C(Cc1ccc(F)c(Cl)c1)Nc1cc(C2(C(F)(F)F)CC2)nn1Cc1ccccc1`, the growth was 100% (inactive). In the case of `CC(C)(C)OC(=O)N1C=C/C(=C\Cn2cc(-c3ccccc3)nn2)CC1`, the growth is reported as 75.7% (inactive). `COc1cc2nc(-c3ccc(Cl)cc3)cc(OCCCN3CCC(O)CC3)c2cc1OC` was tested, and the growth was 32.9% (inactive). `Cc1oc(-c2ccc(Cl)cc2Cl)cc1C(=O)Nc1nccs1` was tested, and the growth was 97.4% (inactive). `CNCCCNCCCN1C(=O)c2ccc3c4c(ccc(c24)C1=O)C(=O)N(CCCNCc1ccccc1OC)C3=O` was tested, and the growth was -38.1% (active). With `Cn1cc(-c2nnc(-c3cn(C)c4ncccc34)o2)c2ccccc21` the growth was 12.5% (inactive). `CCCCC/C=C/CCC(=O)N[C@H]1[C@H](Oc2c3cc4cc2Oc2ccc(cc2Cl)[C@@H](O[C@@H]2O[C@H](CO)[C@@H](O)[C@H](O)[C@H]2NC(C)=O)[C@@H]2NC(=O)[C@H](NC(=O)[C@@H]4NC(=O)[C@H]4NC(=O)[C@@H](Cc5ccc(c(Cl)c5)O3)NC(=O)[C@@H](N)c3ccc(O)c(c3)Oc3cc(O)cc4c3)c3ccc(O)c(c3)-c3c(O[C@H]4O[C@H](CO)[C@@H](O)[C@H](O)[C@@H]4O)cc(O)cc3[C@H](C(=O)O)NC2=O)O[C@H](CO)[C@H](O)[C@@H]1O` was tested, and the growth was 105% (inactive). For `C#CCNC(=O)[C@H](Cc1ccccc1)NC(=O)[C@]12CC[C@@H](C(=C)C)[C@@H]1[C@H]1CC[C@@H]3[C@@]4(C)CCC(=O)C(C)(C)[C@@H]4CC[C@@]3(C)[C@]1(C)CC2`, the growth was 33% (inactive). With `COc1ccc(/C=C2/CN(C(=O)c3ccc(C)cc3)C/C(=C\c3ccc(OC)cc3)C2=O)cc1` the growth was 80% (inactive). `Cc1ccc2nc(/C=C/c3ccc(N(C)C)cc3)cc(C)c2c1` was tested, and the growth was 15.2% (inactive). With `O=C1c2ccccc2-c2c1c1ccncc1c(=O)n2CCCn1ccnc1` the growth was 35.7% (inactive). With `C[C@H](C(=O)N[C@@H](Cc1ccc(-c2ccccc2)cc1)C(=O)NC1CC(C)(C)NC(C)(C)C1)c1ccc(-c2ccccc2)c(F)c1` the growth was -59.1% (active). `CC1(C)CC[C@]2(CO)CC[C@]3(C)[C@H](CC[C@@H]4[C@@]5(C)CCCNC(C)(C)[C@@H]5CC[C@]43C)[C@H]2[C@H]1O` was tested, and the growth was 57.8% (inactive). `Cc1c(C(N)=O)sc2ncn(CC(=O)Nc3ccc(Cl)cc3)c(=O)c12` was tested, and the growth was 110% (inactive).
